Hit rate of the full screen: of about 340,000 compounds, about 2,100 (0.62%) were called active.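 The calls were made as follows: active = first-screen hits whose inhibition reached a set limit at any dose in the follow-up dose series; inconclusive = inhibition above the set first-screen limit but never retested; inactive = the rest.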 The list is a sample of the results. Results with a measured potency or affinity are listed apart.
Target: Rac GTPase-activating protein 1 (Homo sapiens) (UniProt Q9H0H5)
Sequence (Q9H0H5 whole entry, looked up): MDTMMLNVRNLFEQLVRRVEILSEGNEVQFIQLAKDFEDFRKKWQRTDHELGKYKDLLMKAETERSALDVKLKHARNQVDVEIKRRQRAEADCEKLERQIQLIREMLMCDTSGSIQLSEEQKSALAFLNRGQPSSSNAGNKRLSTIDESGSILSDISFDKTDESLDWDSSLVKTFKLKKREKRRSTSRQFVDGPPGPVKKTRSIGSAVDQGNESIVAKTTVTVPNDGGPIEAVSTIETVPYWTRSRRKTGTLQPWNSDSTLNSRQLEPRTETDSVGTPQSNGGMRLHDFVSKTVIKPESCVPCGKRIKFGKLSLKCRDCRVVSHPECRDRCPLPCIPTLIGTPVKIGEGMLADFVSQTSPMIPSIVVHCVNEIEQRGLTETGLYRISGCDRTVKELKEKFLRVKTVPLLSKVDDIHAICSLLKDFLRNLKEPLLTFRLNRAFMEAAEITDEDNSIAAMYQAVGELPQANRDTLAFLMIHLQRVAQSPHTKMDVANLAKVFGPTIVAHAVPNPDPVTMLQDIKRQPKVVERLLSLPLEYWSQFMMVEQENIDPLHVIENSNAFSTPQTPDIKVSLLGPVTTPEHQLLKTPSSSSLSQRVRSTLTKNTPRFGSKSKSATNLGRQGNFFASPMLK
Assay: MgcRacGAP GTPase-activating activity inhibitors, confirmation, biochemical, ADP Hunter fluorescence, primary and confirmatory (AID 624330);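 also: fluorescence reports GDP produced by GAP-driven GTP hydrolysis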
Conditions: MgcRacGAP-stimulated Rac1 GTP hydrolysis, at 30 µM, hits give high values, GST-tagged Rac1 F28L mutant substrate

inhibition, inactive:
CCOc1ccc(-c2cc(C(=O)OC)[nH]n2)cc1 0.73%, CN(C)S(=O)(=O)c1ccc(C(=O)Nc2cccc(S(=O)(=O)NC3=NCCC3)c2)cc1 3.74%, O=[N+]([O-])c1ccc(N2CCN(c3cccc(Cl)c3)CC2)cn1 8.34%, Cn1c(-c2ccccc2)c(C(=O)CC#N)c2ccccc21 5.99%, Cn1c(-c2ccccc2)c(C(=O)CCl)c2ccccc21 -6.3%, CCOc1ccc2nc(-c3ccc(OC)c(OC)c3)cc(C(=O)O)c2c1 11.1%, COc1cc(-c2cc(C(=O)O)c3cc4ccccc4cc3n2)cc(OC)c1OC 11.4%, COc1ccc(-c2cc(C(=O)Nc3ccc(S(N)(=O)=O)cc3)c3ccccc3n2)cc1OC -3.78%, COc1ccc(-c2cc(C(=O)Nc3ccc(C(N)=O)cc3)c3ccccc3n2)cc1OC 12.9%, O=C(Nc1ccc(NC(=O)C2CC2)cn1)c1ccccc1 9.99%, COc1ccccc1-c1noc(-c2ccccc2C(=O)NCc2ccco2)n1 4.73%, Cc1ccc(C)n1CCN1CCN(S(=O)(=O)c2ccc(F)cc2F)CC1 4.22%, S=c1[nH]nc(-c2ccco2)n1/N=C/c1c(Cl)cccc1Cl 8.7%, S=c1[nH]nc(-c2ccco2)n1/N=C/c1cccc(Cl)c1 12%, S=c1[nH]nc(-c2ccco2)n1/N=C/c1ccccc1Cl 14.4%, S=c1[nH]nc(-c2ccco2)n1/N=C/c1ccc(Cl)c(Cl)c1 7.47%, COc1cccc(NC(=O)CN(C)C(=O)CSc2nc3ccccc3s2)c1 -3.45%, CCOc1ccc(N2C(=O)CC(NCCc3ccc(S(N)(=O)=O)cc3)C2=O)cc1 (configuration not stated) 9.91%, O=C(O)[C@H]1CCCC[C@H]1C(=O)Nc1ccc(S(=O)(=O)N2CCCCC2)cc1 6.35%, CCOc1ccc(/C=N/NC(=O)c2ccc(Cn3cc(Br)cn3)o2)cc1 -8.44%, CC(=O)C(=Nc1ccc(Cl)cc1Cl)NNc1cccc(Cl)c1 22.6%, Clc1cccc(OCCCN2CCCC2)c1Cl 19%, CC1CN(CCOc2cccc(Oc3ccccc3)c2)CC(C)O1 (configuration not stated) 19.8%, CCC(=O)c1ccccc1OCCCN1CCC(Cc2ccccc2)CC1 16.5%, CCOc1ccccc1OCCN1CCC(Cc2ccccc2)CC1 11.1%, CCN1CCN(Cc2ccc(OCc3ccccc3)c(OC)c2)CC1 14.4%, c1ccc(Oc2cccc(OCCCCN3CCCC3)c2)cc1 18.1%, CC1CC(C)CN(CCOc2cccc(Cl)c2Cl)C1 (configuration not stated) 18.8%, COC(=O)c1ccccc1OCCN1CCCCCC1 24.5%, CCc1ccc(/C([O-])=C(/C(=S)NCCN2CCOCC2)[n+]2ccccc2)cc1 -2.62%, CC[C@]12c3[nH]c4ccc(Cl)cc4c3CCN1C(=O)[C@@H](CC(=O)NCc1ccco1)C[C@@H]2C(=O)N1CCN(C(=O)C2CC2)CC1 9.23%, CC12CCC(=O)N1C(C(=O)N1CCN(S(=O)(=O)c3ccccc3F)CC1)CS2 (configuration not stated) 2.86%, CCOC(=O)c1ccc2c(c1)nc(-c1ccc(F)cc1)c1nccn12 0.78%, COc1ccc(CN2CCOCCOCCOCCOCCOCC2)cc1 12.1%, CCC(=O)Nc1cccc(NC(=O)CN2CCN(c3ccccc3OC)CC2)c1 9.77%, Cc1ccc(C2(C)NC(=O)N(CC(=O)N(c3ccccc3)C3CCS(=O)(=O)C3)C2=O)cc1 (configuration not stated) -6.22%, CCN(CC)S(=O)(=O)c1cccc(C(=O)NN2Cc3ccccc3C2=N)c1 -4.56%, CCn1c(SCC(=O)Nc2ccc(C)cc2)nnc1-c1ccc(O)cc1 5.22%, C=CCn1c(SCC(=O)Nc2ccc3c(c2)OCO3)nnc1-c1ccccc1 6.23%, C=CCn1c(SCC(=O)NNC(=O)Nc2ccc(C)cc2)nnc1-c1ccccc1 1.01%, CCn1c(SCC(=O)Nc2cc(C)on2)nnc1-c1cccc(C)c1 7.99%, Cc1csc(=O)n1CCC(=O)OCC(=O)Nc1ccc(Cl)cn1 4.45%, CCOc1ccc(S(=O)(=O)N/N=C(\C)C2CCCCC2)cc1 3.81%, CCCCOc1ccc(/C=N/NC(=O)c2csc(C)c2C)cc1 16.6%, COc1cccc(-n2nnc3c(=O)n(CC(=O)N4CCC(C)CC4)cnc32)c1 11.4%, CCOc1ncccc1C(=O)OCC(=O)NCc1ccccc1 5.95%, O=C(CN1CCN(C2CCCCC2)CC1)Nc1cccc2ccccc12 15.3%, O=C(CN1CCCCC1)Nc1ccccc1-c1ccccc1 6.84%, Cc1cc(C)cc(OCC(=O)N2CCN(c3ncccn3)CC2)c1 1.56%, Cc1ccc(OC(=O)COc2ccccc2C)cc1 9.41%, COc1ccc(CC(=O)Oc2cc(C)ccc2C)cc1 4.1%, Cc1cccc(OCC(=O)Oc2ccc(Cl)cc2)c1 14.7%, Cc1ccc(OCC(=O)Oc2ccc(C(C)C)cc2)cc1 15.2%, COc1ccc(N(C(=O)COc2cccc(C)c2)S(=O)(=O)c2ccc(C)cc2)cc1 7.24%, COc1ccc(OC(=O)COc2ccc(Cl)cc2)cc1 10.7%, Cc1ccc(C(=O)C[n+]2ccc(-c3nnc4n3CCC4)cc2)cc1 -12.9%, CN(C(=O)CSc1nnc(-c2ccccc2F)n1N)C1CCCCC1 4.13%, Cc1noc(C)c1NC(=O)NCCN1CCN(Cc2ccccc2)CC1 11.3%, CCOc1ccc2[nH]c(=O)c(CN(CCN3CCCC3)C(=S)Nc3ccccc3OC)cc2c1 3.77%, C=CCc1ccccc1OCC(=O)N/N=C/c1ccc(OC(C)=O)cc1OC(C)=O -0.28%, C1=CC2=NC34CCCCC3CC3=C(CCCC3)N4C2=CC1=NC1CCCCC1 (configuration not stated) 11.1%, CCOc1ccc(NC(=O)NC2CCCc3ccccc32)cc1 (configuration not stated) 13.3%, COc1ccc(CNC2CCCc3ccccc32)cc1OC (configuration not stated) 6.79%, CCOc1ccc2[nH]c3ncccc3c(=O)c2c1 3.15%, CCOc1ccc(N=Nc2ccc(O)c3ncccc23)cc1 5.89%, COc1cc(/C=N/NC(=O)c2cc(C)oc2C)cc(OC)c1OC -1.5%, COc1ccc(/C=N/NC(=O)c2cc(C)oc2C)cc1OC 3.85%, COc1ccc(/C=N/NC(=O)c2cc(C)oc2C)cc1OCc1ccccc1 11.1%, COc1ccc(/C=N/NC(=O)c2ccoc2C)cc1OC 6.81%, COc1cc(/C=N/NC(=O)c2cc(C)oc2C)ccc1OCc1ccccc1 5.24%, COc1cc(/C=N/NC(=O)c2ccoc2C)cc(OC)c1O 21.6%, Cc1ccc(S(=O)(=O)N2CCN(C(=O)c3ccco3)CC2)c(C)c1 6.61%, CC(=O)Nc1ccc(S(=O)(=O)N2CCCC3CCCCC32)cc1 (configuration not stated) 2.55%, COCCCNC(=O)CC1C[C@H](C(=O)N2CCOCC2)[C@@]2(CCC3CCCC3)c3[nH]c4ccc(OC)cc4c3CCN2C1=O (some centres not stated) 3.79%, O=C(NC1CCN(Cc2ccc(Cl)cc2Cl)CC1)c1ccccc1 5.03%, Cn1c(C(=O)N2CCCC(Nc3ccc(F)cc3)C2)cc2ccccc21 (configuration not stated) -8.53%, O=C(O)c1cccc(S(=O)(=O)Nc2ccccc2C(=O)NCCc2ccccc2)c1 4.14%, COc1cccc(CNCc2ccc3c(c2)OCO3)c1 31.8%, Fc1cccc(CNCc2ccc3c(c2)OCO3)c1 3.78%, COc1cc(CC(=O)NCc2ccc3c(c2)OCO3)cc(OC)c1OC 4.17%, COc1cc(C(=O)NCCc2ccc3c(c2)OCO3)cc(OC)c1OC -4.93%, CC1(C)CC(=O)C=C(c2cccc(OC(=O)c3ccc(-c4ccccc4)cc3)c2)C1=O 11.9%, CCOc1ccc(NC(=O)CN2CCN(c3ccc(F)cc3)CC2)cc1S(=O)(=O)N1CCCC1 10.6%, CN(CC(O)COc1ccc(S(=O)(=O)N2CCOCC2)cc1)C1CCCCC1 (configuration not stated) 10.6%, O=C(CSc1nnnn1Cc1ccccc1)Nc1cccc(F)c1 8.78%, N=C(N)c1ccc(N)cc1 10.7%, Nc1ccc(C(=O)C(=O)c2ccc(N)cc2)cc1 6.66%, CC(NC(=O)COc1cccc(Br)c1)C(=O)O (configuration not stated) 3.37%, CCc1sc(C(=O)Nc2ccc(N3CCOCC3)cc2)cc1C 9.93%, CCOC(=O)/C(C#N)=C\C=C1C=CN(C)C=C1 10.4%, CN1C(=S)SC(N(O)C=C2C=CC(=O)C=C2)C1(C)C (configuration not stated) 24.5%, COc1ccc(C(CNC(=O)c2ccc(NS(=O)(=O)c3ccc4c(c3)OCCO4)cc2)N(C)C)cc1 (configuration not stated) -0.2%, CCC(C)(c1ccc(C=O)s1)c1ccc(C=O)s1 6.23%, Cc1ccc2c(CC(=O)NCc3cccs3)coc2c1 3.76%, Cc1ccc2c(CC(=O)NNC(=O)c3ccccc3O)coc2c1 -8.73%, Cc1ccc2c(CC(=O)NNC(=O)c3ccccc3)coc2c1 6.09%, COc1ccc2c(CC(=O)NNC(=O)c3cccs3)coc2c1 5.91%

— PubChem BioAssay AID624330 (Southern Research Specialized Biocontainment Screening …, 2012)
